Some test systems named below: HCT-15 colon; HT29 colon; SNB-75 CNS; SNB-19 CNS; U251 CNS; PC-3 prostate; SK-MEL-5 melanoma; UACC-62 melanoma; LOX IMVI melanoma; SK-MEL-28 melanoma.
Holding throughout (assay): NCI-60 one-dose screen, 48 h (100 = growth as untreated, 0 = no growth, -100 = all killed)
Holding throughout (conditions): 10 µM unless noted

From PubChem BioAssay (NCI) come the findings set out here.

The structures appear in SMILES notation. About 83,000 compounds went through this panel and 20% of them were active in at least one assay; those are over-represented in the sample as a whole.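 Negative percent growth values reflect cell death: -40 means 40% of the cells present at the start died, and -100 means all died.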 Values without a mark were called inactive. Activity calls are given as the source filed them. Rule for the calls: active = growth percent below 10; inactive = the rest.

Take `COc1ncc(-c2ccc3nc(N)n(-c4ccccc4C(F)(F)F)c(=O)c3c2)cc1S(=O)(=O)Nc1ccc(F)cc1F`: the growth is 29.4% in the test with HCT-15 colon; 10.8% in the test on HT29 colon; 28.2% in the test with SNB-75 CNS; 76.1% in the test with SNB-19 CNS; 28.2% in the test with U251 CNS; 39% in the test with PC-3 prostate. Moreover, the growth with SK-MEL-5 melanoma is -48.9% (active); in the test with UACC-62 melanoma, 68.8%; in the test on LOX IMVI melanoma, -52.2% (active); in the test with SK-MEL-28 melanoma, 53.9%.
Turning to `NC(=O)CC1C=CCC1` (stereo not given), the growth in the test with HCT-15 colon is 99.5%; with HT29 colon it was 96.3%; in the test on SNB-75 CNS it was 84.3%; in the test with SNB-19 CNS, 104%; with U251 CNS it was 85.5%; in the test with PC-3 prostate it was 98.7%. The growth in the test with SK-MEL-5 melanoma is 99.5%; in the test with UACC-62 melanoma it was 101%; in the test with LOX IMVI melanoma, 103%; with SK-MEL-28 melanoma, 109%.
As for `CCCCCCCCN(CCCCCCCC)CC(O)c1ccc(Cl)c(C)c1Cl` (stereo not given), the growth is 80.1% with HCT-15 colon; 42.2% with HT29 colon; 86.8% in the test on SNB-75 CNS; 93.2% in the test with SNB-19 CNS; 91.3% with U251 CNS; 72.9% with PC-3 prostate. Moreover, the growth was 101% in the test with SK-MEL-5 melanoma, 89.2% in the test on UACC-62 melanoma, 53.5% in the test with LOX IMVI melanoma and 106% with SK-MEL-28 melanoma.
Regarding `O=[N+]([O-])c1cccc(N=NNc2cccc([N+](=O)[O-])c2)c1`, the growth was 85.8% in the test with HCT-15 colon; 92.6% with HT29 colon; 94.4% with SNB-75 CNS; 92% in the test on SNB-19 CNS; 82.8% in the test on U251 CNS; 86.4% with PC-3 prostate. The growth with SK-MEL-5 melanoma is 87.3%; in the test with UACC-62 melanoma, 76.5%; in the test with LOX IMVI melanoma, 89.1%; in the test with SK-MEL-28 melanoma, 99.5%.
For `Cc1c(Cn2cc(COc3ccc(Br)cc3)nn2)c(C)c(Cn2cc(COc3ccc(Br)cc3)nn2)c(C)c1Cn1cc(COc2ccc(Br)cc2)nn1`, the growth with HCT-15 colon was 104%; in the test on HT29 colon it was 92.4%; with SNB-75 CNS, 81.1%; with SNB-19 CNS it was 89.7%; with U251 CNS, 91.3%; in the test with PC-3 prostate, 87.9%. Besides, the growth was 98.4% with SK-MEL-5 melanoma, 76.9% in the test on UACC-62 melanoma, 35% with LOX IMVI melanoma and 94.1% in the test with SK-MEL-28 melanoma.
In the case of `CCN(CC)c1ccc2cc(C(Nc3ccc(C)cc3)c3nnnn3C(C)(C)C)c(=O)oc2c1` (stereo not given), the growth was 98.3% with HCT-15 colon; 94.8% in the test on HT29 colon; 77.6% in the test on SNB-75 CNS; 87.8% in the test with SNB-19 CNS; 89.2% in the test on U251 CNS; 73.7% with PC-3 prostate. Besides, the growth in the test on SK-MEL-5 melanoma was 83.4%; in the test with UACC-62 melanoma it was 71.7%; in the test on LOX IMVI melanoma, 94.8%; in the test on SK-MEL-28 melanoma, 106%.
As to `COc1cc(C)cc2oc3oc(=N)c(C(=O)c4ccccc4)cc3c(=O)c12`, the growth was 103% with HCT-15 colon; 108% in the test with HT29 colon; 86.2% in the test on SNB-75 CNS; 99.4% with SNB-19 CNS; 107% in the test with U251 CNS; 103% in the test with PC-3 prostate. Further, the growth in the test on SK-MEL-5 melanoma was 96.8%; in the test with UACC-62 melanoma, 93.5%; with LOX IMVI melanoma it was 95.6%; in the test with SK-MEL-28 melanoma, 98%.
With `Nc1cc(Cl)cc2cccnc12`, the growth with HCT-15 colon was 103%; with HT29 colon, 101%; in the test with SNB-75 CNS, 79.9%; in the test on SNB-19 CNS it was 109%; with U251 CNS, 111%; in the test with PC-3 prostate, 87.5%. The growth in the test with SK-MEL-5 melanoma was 101%; with UACC-62 melanoma it was 103%; in the test on LOX IMVI melanoma, 88.1%; with SK-MEL-28 melanoma, 113%.
On to `CCc1ccc(C2=C/C(=C/c3ccccc3)C(=O)N2CCc2ccc(S(N)(=O)=O)cc2)cc1`, for which the growth with HCT-15 colon is 108%; with HT29 colon, 117%; in the test with SNB-75 CNS, 66.3%; in the test on SNB-19 CNS, 93.9%; with U251 CNS, 99.7%; in the test with PC-3 prostate it was 99.9%. The growth in the test with SK-MEL-5 melanoma is 98.1%; in the test with UACC-62 melanoma, 95.2%; in the test with LOX IMVI melanoma, 94.9%; with SK-MEL-28 melanoma, 105%.
Regarding `Cn1cc(-c2noc(-c3cn(C)c4ncc(F)cc34)n2)c2ccccc21`, the growth was 58.2% with HCT-15 colon; 66.1% in the test on HT29 colon; 1.91% (active) in the test with SNB-75 CNS; 81.2% with SNB-19 CNS; 30.8% in the test on U251 CNS; 71.7% with PC-3 prostate. Moreover, the growth in the test with SK-MEL-5 melanoma is 82.8%; in the test with UACC-62 melanoma, 80.1%; in the test with LOX IMVI melanoma, 52.3%; in the test on SK-MEL-28 melanoma it was 94.1%.
Take `Cn1cc(-c2nnc(-c3ccccc3)s2)c2cc(Br)cnc21`: the growth with HCT-15 colon was 77.6%; in the test on HT29 colon it was 95%; in the test on SNB-75 CNS, 29.9%; in the test on SNB-19 CNS it was 87.9%; in the test with U251 CNS, 92%; in the test with PC-3 prostate, 84.9%. Besides, the growth was 74.1% with SK-MEL-5 melanoma, 69.5% in the test with UACC-62 melanoma, 83.3% in the test with LOX IMVI melanoma and 97.6% in the test on SK-MEL-28 melanoma.
As to `CCOC(=O)C1=C(C(=O)c2ccc(Br)cc2)C(c2ccc(Br)cc2)NC(=S)N1` (stereo not given), the growth with HCT-15 colon is 99%; in the test on HT29 colon, 104%; in the test on SNB-75 CNS it was 93.1%; in the test on SNB-19 CNS it was 100%; in the test with U251 CNS, 95.8%; with PC-3 prostate, 98.1%. Also, the growth is 103% in the test on SK-MEL-5 melanoma, 94.8% in the test on UACC-62 melanoma, 94% in the test on LOX IMVI melanoma and 105% in the test with SK-MEL-28 melanoma.
